Platelet DG rel = platelet dense granule release activity; human platelet-rich plasma, SFLLRN dense granule ATP release, luminescence; inhibition, %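 (compounds screened at 7.5 µM in platelet-rich plasma)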; 300,000 tested, 0.22% active; AID 1663;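 active = mean replicate score, as percent of positive control, at or above 50; inconclusive = mean below 50 but at least one replicate at or above 50; inactive = mean and every replicate below 50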
TRAIL sens C8 = sensitizes caspase-8 expressing cells to TRAIL | NB7+C8 cells + TRAIL, ATPlite viability luminescence | inhibition (viability loss, TRAIL sensitization), % at 10 µM | 360,000 tested, 1% active;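 active = compounds causing at least 50% loss of cell viability in the single-dose screen, relative to plate controls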
PPC-1+TRAIL kill = PPC-1 cancer cell killing with TRAIL present; PPC-1 cells + TRAIL, ATPLite viability luminescence; cell killing (% activity), % at 4 µM or 5 µM; 220,000 tested, 0.41% active; AID 1443;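 active = cell killing above 50% in the first pass at 4 µM, then a duplicate retest at 5 µM averaging 50% or more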;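 also: plate controls were cells with TRAIL plus DMSO for no effect and medium-only wells lacking cells for full effect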
STAT3 blocker = reduces IL-6 driven STAT3 reporter signal. U3A cells, IL-6 STAT3-luciferase reporter, luminescence; host cell line lacks STAT1. inhibition, % at 5.5 µM. 190,000 tested, 0.89% active. AID 862;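 active = inhibition above the mean inhibition across all screened compounds plus 3 SD, cut at about 44% in these data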;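 also: 0% = DMSO only wells and 100% = 100 µM nifuroxazide control wells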
STAT1 inh = reduces IFN-gamma driven STAT1 reporter signal | inhibition, % at 5.5 µM | NIH 3T3 STAT1-luciferase reporter, luminescence | AID 920 | 200,000 tested, 0.35% active;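 active = inhibition above a set limit, the mean inhibition across all tested compounds plus 3 SD, cut at about 34% in these data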;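 also: 0% = IFN-gamma with DMSO and 100% = IFN-gamma with 300 µM nifuroxazide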
* hit, by the source's call; ? = inconclusive; · = no result given. Only some compounds are listed: those with a hit (about 1.6% of all), similar ones and a draw of the others.

SMILES	Platelet DG rel	TRAIL sens C8	PPC-1+TRAIL kill	STAT3 blocker	STAT1 inh
CCOc1ccc(-c2cnc3ccccc3n2)cc1	9	66*	19	·	·
O=C(Nc1ccc([N+](=O)[O-])cc1Cl)c1cc(Cl)ccc1O	·	80*	·	·	·
Cc1ccn2cc(-c3cccc(NC(=O)CCC(=O)O)c3)nc2c1	1	59*	·	·	·
COc1ccc(N2CCN(C(=S)Nc3ccccc3)CC2)cc1	2	20	·	·	·
O=C(COc1ccccc1)Nc1cccc(-c2nc3cc4ccccc4cc3[nH]2)c1	26	64*	37	0	-82
CCN(CC)C(=O)c1cccc(-c2csc(C(O)c3cccc(Cl)c3)n2)c1 (centres undefined)	·	5	·	·	·
O=C(c1ccc(F)cc1)c1cnc(Nc2ccccc2)s1	-4	61*	40	-9	-58
Cc1nn(-c2ccccc2)c(C)c1/C=N/NC(=O)c1cc(C(C)(C)C)[nH]n1	19	52*	24	11	3
O=C(Nc1nnc(SCC(=O)N2CCCc3ccccc32)s1)c1ccc2ccccc2c1	-1	83*	64*	22	6
Cc1cc(NC(=O)c2ccc(Cl)cc2)cc(C)c1OCC(=O)N1CCOCC1	1	54*	·	·	·
CCOC(=O)/C(=C/C=C1\Sc2ccccc2N1CC)C(C)=O	6	-1	-6	21	-5
Cc1cc(C(=O)Nc2ccc3ccccc3c2)oc1C	2	19	·	·	·
CCc1ccc(-c2cc3c(=O)n(CC(=O)NCCCN4CCC(Cc5ccccc5)CC4)nc(C)n3n2)cc1	-1	91*	·	·	·
CN(C(=O)c1cccc(COc2ccc(Cl)cc2Cl)c1)c1ccccc1	0	11	10	-8	-20
CN(C)c1ccc(-c2nc3cc(N)ccc3o2)cc1	30	83*	·	·	·
CC(=O)Nc1cccc(-c2ccnc3c2CC(C)(C(=O)NCc2ccc(F)c(F)c2)O3)c1 (centres undefined)	·	7	·	·	·
CN1CCN(c2ccc3sc(-n4ccc5ccccc54)nc3c2)CC1	·	68*	·	·	·
O=C(CC(O)(CC(=O)OCc1ccccc1)C(=O)OCc1ccccc1)OCc1ccccc1	·	1	·	·	·
O=C1/C(=C/c2ccccc2)CN(C(=O)CCN2CCOCC2)C/C1=C\c1ccccc1	·	56*	·	·	·
COc1ccc(NC(=O)c2cnn(-c3ccccc3)c2C)cc1	59*	25	·	·	·
O=C(Nc1nc2ccccc2[nH]1)c1ccccc1O	12	49*	·	·	·
COc1ccc(C(=O)O/N=C2\C(=O)N(C)c3ccccc32)cc1	3	-3	·	·	·
CCc1nc2ccc(C(=O)NCc3ccc4c(c3)OCO4)cn2c1N(CCC(C)C)CCN(C)C	·	2	·	·	·
O=C(N/N=C/c1ccc(O)c(O)c1)N/N=C/c1ccc(O)c(O)c1	7	55*	·	·	·
O=C1C(F)=CC(COC(c2ccccc2)(c2ccccc2)c2ccccc2)OC1n1cc(F)c(=O)[nH]c1=O (centres undefined)	·	89*	·	·	·
SMILES	Platelet DG rel	TRAIL sens C8	PPC-1+TRAIL kill	STAT3 blocker	STAT1 inh
Cc1ccccc1-c1nnc(-c2cccc3ccccc23)o1	·	51*	·	·	·
Cc1cc(C(=O)Nc2cccc(C(=O)O)c2)oc1C	13	22	42	87*	55*
CC(C)(C)NC(=O)C1c2ccccc2OCC(=O)N1Cc1ccccc1 (centres undefined)	·	-23	·	·	·
COc1ccc(Br)cc1CSC(=N)N	1	-6	32	17	12
CC[C@H](C)[C@H]1O[C@]2(CC[C@@H]1C)C[C@@H]1C[C@@H](CC=C(C)[C@@H](O[C@H]3C[C@H](OC)[C@@H](O[C@H]4C[C@H](OC)[C@@H](O)[C@H](C)O4)[C@H](C)O3)[C@@H](C)C=CC=C3CO[C@@H]4[C@H](O)C(C)=C[C@@H](C(=O)O1)[C@]34O)O2	·	71*	·	·	·
Cc1cccc(NC(=O)COC(=O)CCc2c[nH]c3ccccc23)c1	·	17	·	·	·
CCCCC(=O)N(C)c1c(C)nc2ccc(C(=O)NCCN(C)C)cn12	·	-3	·	·	·
CC1(C(=O)NCc2cccc3ccccc23)CCN1Cc1cccc2c1OCO2 (centres undefined)	·	11	·	·	·
CN1CCN(C(=O)c2ccc(CSc3ccc(Cl)cc3)cc2)CC1	-5	18	5	5	6
CC[C@]12c3[nH]c4ccc(Cl)cc4c3CCN1C(=O)[C@@H](CC(=O)NCc1cccc(C(F)(F)F)c1)C[C@@H]2C(=O)N1CCN(C(=O)c2ccco2)CC1	·	61*	·	·	·
COc1cccc(CNC(=O)c2cc(S(=O)(=O)N3CCOCC3)cn2C)c1	51*	12	·	·	·
COc1cccc(CNC(=O)Cc2ccc(NC(=O)C3=C(C)OCCS3)cc2)c1	-6	56*	·	·	·
O=c1cc(CN2CCCCC2)c2c(ccc3ccccc32)o1	·	-3	·	·	·
CCc1nc(C)cn1S(=O)(=O)c1cc(C)c(OC)cc1C	21	3	-9	18	7
c1ccc(OCCSc2nnc3sc4ccccc4n23)cc1	3	37	40	87*	50*

Screening data from PubChem.
